Screening results from PubChem.
Rows were chosen to be rich in hits. Some 5.9% of all compounds tested hit in one or more screens of this group.
ABHD5-PLIN5 inh: blocks binding of human ABHD5 to perilipin-5 | inhibition, % at 4 µM | Split G. princeps luciferase complementation, luminescence, 4 h | 0.78% of 360,000 active;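 active = inhibition above the mean inhibition across every tested compound plus 3 SD, cut at about 22% in these data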;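 also: 0% = DMSO only wells and the 100% control is not disclosed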
Target sequence (Q00G26 whole entry, looked up): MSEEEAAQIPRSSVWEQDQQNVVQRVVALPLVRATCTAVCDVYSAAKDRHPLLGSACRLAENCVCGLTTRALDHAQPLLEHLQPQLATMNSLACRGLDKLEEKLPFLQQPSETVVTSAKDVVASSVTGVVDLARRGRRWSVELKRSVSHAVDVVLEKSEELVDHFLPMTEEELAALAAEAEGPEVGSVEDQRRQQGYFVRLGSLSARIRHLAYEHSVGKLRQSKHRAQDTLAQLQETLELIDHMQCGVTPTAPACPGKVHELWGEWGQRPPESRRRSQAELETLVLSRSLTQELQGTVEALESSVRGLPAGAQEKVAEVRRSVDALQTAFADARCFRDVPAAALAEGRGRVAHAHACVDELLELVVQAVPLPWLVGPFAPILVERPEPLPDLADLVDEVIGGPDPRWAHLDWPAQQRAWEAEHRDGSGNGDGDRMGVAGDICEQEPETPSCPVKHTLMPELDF
Target sequence (Q8WTS1 whole entry, looked up): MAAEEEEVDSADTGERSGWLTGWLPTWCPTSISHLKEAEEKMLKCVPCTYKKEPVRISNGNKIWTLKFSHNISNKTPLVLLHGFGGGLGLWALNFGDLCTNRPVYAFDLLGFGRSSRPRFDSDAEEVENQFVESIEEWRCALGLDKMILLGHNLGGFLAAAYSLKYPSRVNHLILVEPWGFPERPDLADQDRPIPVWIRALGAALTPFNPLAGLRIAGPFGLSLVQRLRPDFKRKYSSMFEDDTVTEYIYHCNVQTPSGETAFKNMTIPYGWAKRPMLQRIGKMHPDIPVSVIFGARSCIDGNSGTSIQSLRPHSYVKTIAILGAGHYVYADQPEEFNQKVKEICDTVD
Rtt109 HAT inh: inhibitors of Candida albicans Rtt109/Vps75 histone acetyltransferase | Q5AAJ8 | purified Rtt109/Vps75, ThioGlo CoA-SH fluorescence, 4 h | inhibition, % at 34.9 µM | 0.16% of 330,000 active | AID 540336;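 active = inhibition of at least 50% in every replicate; inconclusive = best replicate reaches 50% inhibition but some replicates fall short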
rCAG RNA binder: binds r(CAG) RNA repeats | r(CAG) RNA repeat, TO-PRO-1 dye displacement fluorescence | inhibition, % at 3 µM | 1.3% of 370,000 active | AID 651821;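 active = inhibition above the plate cutoff, the mean of all test compounds on that plate plus 3 SD, cut at about 35% in these data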;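 also: 0% = DMSO alone and 100% = 100 µM mitoxantrone as full dye displacement; higher means more dye released from RNA so lower well fluorescence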
LANA-H2B inh: blocks KSHV LANA binding to histone H2A/H2B | cell-free LANA-H2A/H2B peptide, fluorescence polarization | inhibition, % (concentration not given with the values) | 0.6% of 320,000 active | AID 2629; in the data active = inhibition mostly above about 10%, no sharp cut-off; inactive = mostly below about 6.7%
ALR H2O2 inh: human ALR oxidase inhibition via reduced H2O2; P55789; purified ALR, DTT oxidation, H2O2 HRP-luminol luminescence; inhibition, % (test concentration not listed); 3.8% of 290,000 active; AID 485317;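 active = mean replicate inhibition above about 79%, with every replicate also reaching it, limit read from the data; inconclusive = only one of the two criteria met; inactive = mean below limit and not every replicate reaching it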
PRMT1 inh: inhibitors of human PRMT1 | Q99873 | inhibition, % at 2.79 µM | recombinant PRMT1, activity-based probe fluorescence polarization | 1.3% of 370,000 active;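 active = inhibition above about 21% made by adding two undisclosed values, limit read from the data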
* marks the source's active call; other numbers are inactive results; ? = inconclusive; nt = no result shown.

SMILES	ABHD5-PLIN5 inh	Rtt109 HAT inh	rCAG RNA binder	LANA-H2B inh	ALR H2O2 inh	PRMT1 inh
O=C(C1CCCN1S(=O)(=O)c1ccc(F)cc1)N1CCc2ccccc2C1 (stereo not given)	nt	nt	2.4	nt	nt	4.7
CCc1ccccc1OCC(=O)N1CCN(c2ncccn2)CC1	10.9	2.2	-4.3	nt	nt	5.0
Cc1cccc(N/C=C/C(=O)c2ccc(Cl)cc2)c1	-6.3	-13.0	2.5	-0.7	-8.7	2.0
O=C(c1ccccn1)N(CC1CCCO1)C1(C(=O)NC2CCCCC2)CCCCC1 (stereo not given)	-3.7	-0.1	-7.7	24.9*	2.9	-2.2
COC(=O)c1[nH]c2ccc(F)cc2c1NC(=O)C1=COCCO1	12.9	10.3	-1.8	11.5*	4.2	-0.8
COc1cccc(C(=O)NN2C(=O)C3C4C=CC(O4)C3C2=O)c1 (stereo not given)	4.6	9.2	0.1	-3.2	0.3	22.7*
C=CCn1c(COc2ccccc2)nnc1SCC(=O)Nc1ccc(S(=O)(=O)Nc2cc(C)nc(C)n2)cc1	nt	nt	28.7	nt	nt	-1.0
CCC(C)(C)n1nnnc1C(c1cc2cc(C)ccc2[nH]c1=O)N1CCCC1 (stereo not given)	-3.3	-4.6	10.3	-10.3	1.0	22.4*
CCOC(=O)c1c(N2C(=O)C=CC2=O)sc(C)c1C	14.7	69.1*	nt	-3.9	43.6	nt
CCOc1ccccc1N1CC(C(=O)Nc2ccccc2N2CCOCC2)CC1=O (stereo not given)	-2.0	-8.2	-1.3	-1.9	-23.6	-2.5
c1ccc(CCn2nnnc2CN2CCc3ccccc32)cc1	5.6	1.7	7.9	-0.3	99.4*	0.4
C=CCN=C1NN=C(c2cc(C)n(CCOC)c2C)CS1	0.9	1.6	6.6	5.1	-1.2	7.4
Nc1ccc(-c2nc3c(Cl)cc(N)cc3[nH]2)cc1	3.2	8.8	6.2	0.1	98.8*	-1.7
Cc1cc(F)ccc1C(=O)N1CCC(Oc2cccnc2)CC1	nt	nt	-1.3	nt	nt	-4.1
O=C(N[C@@H](Cc1ccccc1)C(=O)N[C@@H](Cc1ccccc1)C(=O)O)OCc1ccccc1	6.7	4.8	8.8	5.6	nt	-0.1
O=C(NC1CCC1)C1CCC(=O)N(Cc2cccc(F)c2)C1 (stereo not given)	9.0	26.9	-1.3	37.6*	-14.4	-0.4
O=C1CSC(c2cccnc2)N1c1ccc(Cl)cc1 (stereo not given)	-3.0	-2.8	0.0	2.3	98.9*	2.3
COc1ccc(CSC2=NCCN2)cc1Cl	-3.2	?	-0.7	1.6	100.2*	0.0
Cc1ccc(C(=O)N2CCCC(CCC(=O)N3CCN(c4ccccn4)CC3)C2)cc1C (stereo not given)	-8.4	-1.4	-9.3	4.0	0.9	-4.0
Cc1ccc2c(c1)sc[n+]2Cc1ccccc1	15.4	15.0	2.2	1.4	11.2	64.2*
N=C1S/C(=C\c2ccc(-c3cccc(Cl)c3)o2)C(=O)N1c1nccs1	-2.1	5.6	15.4	nt	-1.4	-4.3
Cc1ccn(CC(=O)N2CCCC(N3CCN(c4cccc(Cl)c4)CC3)C2)n1 (stereo not given)	8.3	-2.2	-8.0	-2.9	98.6*	-4.8
O=C1CC(Nc2ccc(N3CCOCC3)cc2)C(=O)N1c1ccccc1 (stereo not given)	-0.2	2.2	nt	-2.7	98.9*	nt
O=C(CNS(=O)(=O)c1ccc(Cl)s1)N1CCN(c2ccccn2)CC1	nt	nt	1.1	nt	nt	2.0
Cc1ccc2[nH]c(C(=O)N3CCN(C=O)CC3)cc2c1	4.3	-2.4	3.5	12.7	-24.1	-0.7
SMILES	ABHD5-PLIN5 inh	Rtt109 HAT inh	rCAG RNA binder	LANA-H2B inh	ALR H2O2 inh	PRMT1 inh
Cc1cc(N/N=C/c2ccco2)c2ccccc2n1	-1.6	-1.5	0.0	-4.3	77.1*	-3.7
c1ccc(Cn2ncc3c(N4CCN(c5ccccc5)CC4)ncnc32)cc1	-10.0	nt	0.9	nt	nt	-3.1
CCc1c(-c2ccccc2F)ncn1CCc1ccccc1OC	nt	nt	-2.1	nt	nt	3.4
Cc1cc(O)c(C=Nc2ccc(N3CCOCC3)cc2)c(C)c1Cl	-1.0	1.7	0.1	-2.5	59.6	6.3
COCCn1c(C)cc(/C=C2\NC(=S)N(C)C2=O)c1C	-4.9	3.8	1.1	1.0	7.0	22.1*
CC(C)CN1C(=O)C[C@]2(C(=O)N(C)c3ccc(NC(=O)C(C)(C)C)cc32)C1c1ccccc1 (stereo not given in full)	nt	nt	0.0	nt	nt	-0.4
S=c1[nH]nc(-c2ccc3ccccc3n2)n1-c1ccccc1	-2.3	-4.2	4.3	-3.6	2.8	22.5*
CSCCC(c1nc2ccccc2[nH]1)n1c(-c2cc(C(F)(F)F)cc(C(F)(F)F)c2)nc2ccccc21 (stereo not given)	-25.6	nt	1.6	nt	nt	7.9
Cc1[nH]c2ccccc2c1C(C[N+](=O)[O-])c1ccco1 (stereo not given)	-1.2	2.3	12.9	-3.4	20.6	2.8
COc1cc(CNc2ncc(-c3ccc(Br)cc3)n2C)cc(OC)c1OC	4.5	-4.9	5.4	5.0	90.7*	-1.6
Cc1cc(O)c(C(=O)/C=C/c2cccc([N+](=O)[O-])c2)c(=O)o1	-1.5	4.3	31.6	16.0*	nt	-2.7
O=C(N/N=C\c1ccc(-c2ccccc2[N+](=O)[O-])o1)C1COc2cc3ccccc3cc2O1 (stereo not given)	-63.3	-13.7	19.7	-2.7	-3.0	3.4
CCOC(=O)c1cc(C(=O)Nc2ccccc2F)nn1C	-4.7	-12.7	-1.7	-8.5	-5.4	0.8
O=C(CN(CCc1ccccc1)S(=O)(=O)c1ccccc1)N1CCOCC1	nt	nt	1.6	nt	nt	0.0
CCOC(=O)C1=C(C)NC(=O)NC1c1ccc(OCC(=O)Nc2ccccc2)c(OC)c1 (stereo not given)	-9.2	-12.0	7.0	7.7	1.3	2.0
CCOC(=O)C1CCN(C2=NC(=O)/C(=C/c3ccc(Cl)cc3)S2)CC1	7.2	-2.2	-3.2	2.6	96.5*	2.9
COc1ccc(-c2csc(C(C)(O)c3cccc(F)c3)n2)cn1 (stereo not given)	-8.6	nt	-0.7	nt	nt	-3.0
CCc1c(O)nc(SCC(=O)NC(C)(C)C)n(-c2ccccc2)c1=O	-9.9	1.5	5.7	3.6	51.6	24.4*
O=C1CC(c2ccco2)Sc2ccccc2N1 (stereo not given)	1.1	-4.3	-1.0	-9.8	nt	4.7
c1ccc2c(c1)CC/C2=N/Nc1nc2ccccc2[nH]1	-3.1	-3.9	3.0	-0.3	99.1*	1.5
C=CCNc1nc(C(=O)OCC(=O)Nc2cc(S(C)(=O)=O)ccc2Cl)cs1	-3.3	nt	6.0	-0.1	-11.9	-2.2
CC(C)n1cnc2cc(NCc3ccco3)ccc21	-2.6	-5.4	nt	-9.4	83.9*	nt
Cc1cc(C)cc(OC[C@@H](O)CN2CCC(C(O)(c3ccccc3)c3ccccc3)CC2)c1	nt	nt	0.4	nt	nt	-7.3
CCOc1ccccc1OCCOc1ccc(F)cc1	-7.1	-2.8	-2.8	25.5*	-2.1	-0.6
